# L3MBTL1 inh – qHTS Assay for the Inhibitors of L3MBTL1; 230,000 tested, 0.66% active; Potency, µM (highest dose often 57.1 µM), for the others: top-dose activity, negative = inhibition, hits mostly inhibitors; AlphaScreen L3MBTL1–H3K9me1 peptide binding; AID 485360, 2010; Lethal(3)malignant brain tumor-like protein 1 (Homo sapiens), Q9Y468; note: % is set by controls: 0 for no effect and ±100 for the full control effect; nearly all actives have a fitted effect of over 60% in size
# Target sequence (Q9Y468 whole entry, looked up): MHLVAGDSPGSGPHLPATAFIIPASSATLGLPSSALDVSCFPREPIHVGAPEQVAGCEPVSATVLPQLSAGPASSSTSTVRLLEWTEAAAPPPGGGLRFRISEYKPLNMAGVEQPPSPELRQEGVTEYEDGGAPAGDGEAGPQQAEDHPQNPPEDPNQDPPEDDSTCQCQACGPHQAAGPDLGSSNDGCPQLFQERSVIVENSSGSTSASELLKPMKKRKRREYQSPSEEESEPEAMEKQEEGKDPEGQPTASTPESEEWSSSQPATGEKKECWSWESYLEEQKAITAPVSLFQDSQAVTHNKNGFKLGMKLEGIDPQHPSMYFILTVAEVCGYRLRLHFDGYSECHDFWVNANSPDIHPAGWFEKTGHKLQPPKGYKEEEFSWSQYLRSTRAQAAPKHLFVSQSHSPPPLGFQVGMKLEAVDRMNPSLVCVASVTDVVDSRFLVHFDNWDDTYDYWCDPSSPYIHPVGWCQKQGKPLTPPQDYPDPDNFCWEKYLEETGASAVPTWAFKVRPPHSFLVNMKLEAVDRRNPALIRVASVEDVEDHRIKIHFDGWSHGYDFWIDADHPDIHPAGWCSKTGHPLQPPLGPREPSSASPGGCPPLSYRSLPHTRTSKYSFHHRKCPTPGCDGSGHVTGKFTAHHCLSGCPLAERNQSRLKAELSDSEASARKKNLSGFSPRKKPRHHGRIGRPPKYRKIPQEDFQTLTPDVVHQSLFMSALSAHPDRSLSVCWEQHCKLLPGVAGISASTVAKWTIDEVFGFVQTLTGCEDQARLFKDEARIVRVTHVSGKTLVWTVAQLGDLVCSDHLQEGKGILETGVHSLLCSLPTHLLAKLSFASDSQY
#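 L3MBTL1 (50 nM) pre-complexed 30 min with biotinylated H3(1-15)K9me1 peptide (75 nM), then compounds added for 30 min at room temperature; AlphaScreen streptavidin donor/nickel chelate acceptor beads (10 ug/mL final) read after 30 min dark incubation.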
# BAZ2B block – qHTS Assay for Inhibitors of BAZ2B | Bromodomain adjacent to zinc finger domain protein 2B (Homo sapiens), Q9UIF8 | AlphaScreen BAZ2B-H3K14Ac peptide displacement | Potency, µM (series often up to 114 µM), for inactives: at the highest dose activity change, negative = inhibition, most hits filed as inhibitors | 360,000 tested, 4.4% active | AID 504333, 2011; note: % is set by controls: 0 for no effect and ±100 for the full control effect; nearly all actives have a fitted effect of over 60% in size
#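 AlphaScreen displacement: compounds (up to 110uM) incubated 30 min at room temperature with a preformed 50 nM BAZ2B/50 nM biotinylated H3K14Ac peptide complex in PBS pH 7.4 with Tween-20. Donor and acceptor beads at 10 ug/mL final added, 20 min light-protected before reading.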
# Sfp PPTase inh – qHTS Assay for Inhibitors of Bacillus subtilis Sfp phosphopantetheinyl transferase (PPTase); AID 1490, 2009; 310,000 tested, 3.5% active; Potency, µM, without a hit: largest response in the series, negative = inhibition, most hits filed as inhibitors; Biochemical Sfp PPTase activity, qHTS;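 note: the enzyme is Sfp with the accession as filed and its product quenches rhodamine fluorescence; 0% = enzyme reaction without inhibitor and -100% = no enzyme wells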
#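 After 15 min at room temperature with compound, 15 nM Sfp received 5 uM rhodamine-CoA plus 12.5 uM BHQ-2-ybbR (50 mM Hepes pH 7.6, 10 mM MgCl2). Rate came from the fluorescence difference over 30 min, ex 525/em 598 nm.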
# G9a block – qHTS Assay for Inhibitors of Histone Lysine Methyltransferase G9a. Histone-lysine N-methyltransferase EHMT2 (Homo sapiens), Q96KQ7. G9a H3K9 monomethylation, AlphaScreen, 2 h. Potency, µM (titrated, usually from 102 µM), without a hit: at the top dose activity, negative = inhibition, hits mostly inhibitors. 350,000 tested, 8.8% active. AID 504332, 2011; note: % is set by controls: 0 for no effect and ±100 for the full control effect; nearly all actives have a fitted effect of over 75% in size
#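 Signal arises when biotinylated H3K9 peptide, once monomethylated, bridges streptavidin donor and antibody-captured acceptor beads. Enzyme at 20 nM was preincubated 15 min with test compounds; peptide 500 nM and SAM 20 uM then reacted for 2 h.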
# JMJD2A Tudor inh – qHTS Assay for Inhibitors of JMJD2A-Tudor Domain; AlphaScreen JMJD2A-Tudor / H3K4me3 peptide binding; Potency, µM (titrated, usually from 114 µM), for inactives: at the highest dose activity change, negative = inhibition, hits mostly inhibitors; 390,000 tested, 4.4% active; note: % is set by controls: 0 for no effect and ±100 for the full control effect; nearly all actives have a fitted effect of over 50% in size
# HP1b binding inh – HTS for Inhibitors of HP1-beta Chromodomain Interactions with Methylated Histone Tails; Chromobox protein homolog 1 (Homo sapiens), P83916; AlphaScreen HP1-beta / biotin-H3K9me3 peptide binding; Potency, µM (highest dose often 114 µM), for the others: at the top dose activity change, negative = inhibition, most hits filed as inhibitors; 390,000 tested, 0.56% active; AID 540317, 2011; note: nearly all actives have a fitted effect of over 70% in size
#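 HP1-beta protein (50 nM final) preincubated 30 min at room temperature with biotinylated H3(1-18)K9me3 peptide (50 nM) in PBS pH 7.4, 0.01% Tween-20, then compound added for 30 min. AlphaScreen streptavidin donor/nickel chelate acceptor beads (10 ug/mL final), 30 min dark, luminescence read.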
# Numbers without * were called inactive; ? = inconclusive; · = no result given; [ ] = another dose, or the depositor's remark. An excerpt weighted towards active compounds, which were near 12% of everything screened. Calls come from the whole dose curve; as a rule, active = well fitted curve in the direction sought with a large enough effect; inconclusive = small, poorly fitted or top-dose-only effect, or another doubt; inactive = no such curve, though single readings can be large; an effect the other way counts as inactive or inconclusive. Potency is the fitted concentration of half-maximal effect.
SMILES,L3MBTL1 inh,BAZ2B block,Sfp PPTase inh,G9a block,JMJD2A Tudor inh,HP1b binding inh
O=S(=O)(Nc1ccc(N=Nc2ccccc2)cc1)c1ccccc1,-25%,35µM*,21%,32µM*,35µM*,45µM*
CC1CCN(CC(=O)Nc2ccc(S(=O)(=O)N3CCC(C)CC3)cc2)CC1,1%,?,-25%,·,0.79µM*,?
CC(=O)OC1CCC2(C)C3=C(CCC2C1(C)C)[C@]1(C)CCC(C(C)CCC=C(C)C)[C@]1(C)CC3 (stereo partly specified),·,·,-4%,-2%[2.33 µM],·,·
COC(=O)c1cccc(-n2c(=O)n(Cc3ccccc3)c(=O)c3[nH]cnc32)c1C,·,-5%,-26%,18µM*,-14%,5%
O=C(O)CCn1c(CO)nc2ccccc21,-5%,56µM*,7%,3%,-11%,-7%
Cc1cc(Cl)cc(Cl)c1OCCCCN(C)C,2%,-35%,-7%,8.9µM*,45µM*,?
CCN(CC)CCc1c(C)[nH]c(C(=O)OCc2ccccc2)c1C,·,?,7%,79µM*,-34%,-13%
Nc1ccc(C(=O)O)c(O)c1,5%,-33%,11%,8%[59 µM],0%,24%
CC(C)CN(CCCNC(=O)Cn1ncc2c3ccccc3n(C)c2c1=O)CC(C)C,·,2%,·,-3%[59 µM],-13%,17%
COc1ccc(N=C2S/C(=C\c3cc(C)n(C)c3C)C(=O)N2CC(C)C)cc1,-22%,?,-9%,-12%[12.7 µM],40µM*,?
CCOC(=O)C1=CN(CC2CCCO2)C=C(C(=O)OCC)C1c1ccccc1C(F)(F)F (stereo unspecified),36%,47%,40µM*,117%[59 µM],20%,201%
CC(=O)c1ccc(N2C(=O)N(Cc3cccc(C(F)(F)F)c3)c3ccccc3S2(=O)=O)cc1,·,-2%,·,4%[59 µM],-7%,40%
O=C(Nc1ccc2c(c1)OCO2)N1CCCc2ccccc21,-6%,-16%,1%,56µM*,-7%,15%
O=C(O)C1CC=CCC1C(=O)Nc1cccc(F)c1 (stereo unspecified),-17%,-5%,19%,?,-25%,18%
Cc1ccc(Nc2nc(C(=O)N3CCC(C(=O)NCc4ccccc4)CC3)cs2)cc1,·,-2%,14%,1%,-15%,2%
Cc1ccc(CCNC(=O)c2ccc3c(c2)c(C)c(C)n3Cc2ccccc2)cc1,·,-27%,·,-34%[59 µM],-29%,50%
CCOc1ccc(-c2csc(NC(=O)c3ccco3)n2)cc1,0%,-6%,-7%,40µM*,-22%,11%
COc1ccc2nc(C)cc(Nc3ccc(N4CCN(C)CC4)cc3)c2c1,·,?,0%,45µM*,-36%,14%
O=C(c1cc(-c2ccc(F)cc2)nc2ccccc12)N1CCC1,0%,·,·,·,-1%,33%
CC1CN(S(=O)(=O)c2cccc(C(=O)OCCOc3ccccc3)c2)CC(C)O1 (stereo unspecified),18%,6%,·,5%[12.7 µM],16%,47%
Cc1ccc(-n2cc(CN3CCN(Cc4nccn4C)CC3)c(-c3cccc(C)c3)n2)cc1,-9%,?,-2%,?,?,-4%
CCOc1ccc(CNC(=O)CCCn2c(=O)c3cccn3c3ccc(F)cc32)cc1,·,6%,·,-2%[59 µM],-4%,38%
O=c1oc(-c2ccccc2)nc2sc3c(c12)CCC3,13µM*,50µM*,-28%,-17%,-27%,4%
COc1ccccc1Cn1[nH]nnc1=S,1%,-30%,40µM*,3.2µM*,16µM*,?
Cn1cccc1-c1nc2ccc(NC(=O)c3cccs3)cc2[nH]1,-10%,35µM*,-4%,?,56µM*,50µM*
SMILES,L3MBTL1 inh,BAZ2B block,Sfp PPTase inh,G9a block,JMJD2A Tudor inh,HP1b binding inh
N#Cc1sc2nc(-c3cccs3)cc(-c3ccccc3)c2c1N,59%,60%,45µM*,-18%[2.33 µM],60%,158%
COc1ccc(-c2nc3ccccc3o2)cc1NC(=O)c1ccc(-c2cccc(Cl)c2C)o1,·,-35%,·,-2%[59 µM],-7%,9%
O=C(Cc1nc2ccccc2[nH]1)c1cccc([N+](=O)[O-])c1,-2%,?,14µM*,·,?,11%
CCn1c(CS(=O)Cc2ccc(Cl)cc2Cl)nnc1SCc1c(Cl)cccc1Cl (stereo unspecified),5%,8%,-14%,16µM*,-24%,20%
O=C(CCl)c1cc2c3c(c1)CC(=O)N3CCC2,·,?,-1%,50µM*,-10%,62%
COc1cc(/C=C2\CC/C(=C\c3cc(OC)c(OC)c(OC)c3)C2=O)cc(OC)c1OC,-2%,-10%,-2%,3%[59 µM],?,-9%
O=c1c(CO)cc(CO)cc(CO)c1O,·,10µM*,?,·,22µM*,15%
O=C(/C=C/c1ccco1)Nc1cccnc1Cl,-30%,-13%,50µM*,79µM*,-6%,5%
COc1ccc(/C=C2\NC(=S)N(CC3CCCO3)C2=O)c(OC)c1C (stereo unspecified),·,?,-18%,50µM*,-32%,17%
COc1cccc(NC(=O)Cn2c(=O)n(Cc3ccc4c(c3)OCO4)c(=O)c3oc4ccccc4c32)c1,·,-3%,·,-2%[59 µM],8%,38%
COc1ccc(OC)c(Nc2nc(-c3cccs3)cs2)c1,-4%,?,-11%,?,?,-27%
COc1ccc(-c2ncccc2OC(=O)C23CC4CC(CC(C4)C2)C3)cc1,12%,?,-7%,25µM*,2%,65%
Cc1[nH]n(-c2ccccc2)c(=O)c1CCO,2%,2%,15%,·,4%,36%
CCCCOC(=O)c1ccc(NC(=S)NC(=O)c2c(Cl)cnn2C)cc1,2%,3%,79µM*,-1%,1%,5%
COc1ccc2[nH]c(=O)c(CNc3ccc(C)cc3C)cc2c1,-8%,-23%,45µM*,20µM*,-32%,-17%
O=C(Nc1nccs1)c1ccc(Br)o1,6%,0%,1%,?,-11%,29%
Cc1cc(Cl)c(OCCOCCN2CCNCC2)c(Cl)c1,·,·,·,·,-5%,31%
CCN(CC)CCNC(=O)c1ccc(NS(C)(=O)=O)cc1,·,·,·,-6%[59 µM],·,·
Cc1c(C(=O)NNC(=S)Nc2cccc(Cl)c2)nnn1-c1ccccc1,?,56µM*,-2%,11µM*,?,-5%

# Screening results (PubChem BioAssay)
